Source: the supplement of paper PMC10981050
Where “and” joins values, the source holds several entries; their conditions need not be identical. Identical values can stand only once. Counter-ions that a name gives are not always drawn.

How the values were obtained:
Experiment in all cases: cell viability relative to vehicle control; higher = less cytotoxic
Conditions in all cases: 10 µM
[1] = test system: K562
Outline: (§1)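 CRISPR-edited mutant clones and isogenic wild-type clones from four leukaemia lines were screened against Selleck bioactive, kinase and epigenetic probe libraries, with identity-inconsistent compounds excluded. Each compound was acoustically dispensed at a single 10 µM dose into 384-well plates holding 2000 cells in 50 µL medium per well. After 48 h the supernatant was removed and CellTiter-Glo luminescence was read. Viability was expressed as percent of the on-plate vehicle control and analysed in Genedata Screener.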

[2] = test system: MARIMO
Outline: as §1

[3] = test system: MOLM14
Outline: as §1

[4] = test system: OCI-AML2
Outline: as §1

| SMILES | cell viability ([1]; SRSF2 genotype: SRSF2 P95H/wt) | cell viability ([1]; SRSF2 genotype: SRSF2 wt/wt) [%] | cell viability ([2]; SRSF2 genotype: SRSF2 P95H/wt) [%] | cell viability ([2]; SRSF2 genotype: SRSF2 wt/wt) [%] | cell viability ([3]; SRSF2 genotype: SRSF2 P95H/wt) [%] | cell viability ([3]; SRSF2 genotype: SRSF2 wt/wt) [%] | cell viability ([4]; SRSF2 genotype: P95H/wt) [%] | cell viability ([4]; SRSF2 genotype: wt/wt) [%] |
| --- | --- | --- | --- | --- | --- | --- | --- | --- |
| CC[C@H]1CN2CC[C@]3(C(=O)Nc4ccccc43)[C@@H]2C[C@@H]1/C(=C\OC)C(=O)OC [Rhynchophylline] | 93.2% and 97.5% | 89.5 | 80.4 | 77.7 | 88.9 | 88.3 | 86.7 | 88.5 |
| CCNC(=O)C[C@@H]1N=C(c2ccc(Cl)cc2)c2cc(OC)ccc2-n2c(C)nnc21 | 72.5% and 71.1% | 73.3 | 38.9 | 41.3 | 30 | 28.7 | 24.7 | 37.5 |
| CC[C@]12C=CCN3CC[C@]4(C(=C(C(=O)OC)C1)Nc1ccccc14)[C@@H]32 [Tabersonine] | 17.7% and 27% | 30.1 | 19.1 | 18.7 | 11.3 | 4.06 | 7.01 | 14.7 |
| CC(=O)O[C@@]12CO[C@@H]1C[C@H](O)[C@@]1(C)C(=O)[C@H](O)C3=C(C)[C@@H](OC(=O)[C@H](O)[C@@H](NC(=O)c4ccccc4)c4ccccc4)C[C@@](O)([C@@H](OC(=O)c4ccccc4)[C@H]21)C3(C)C [10-deacetyl-paclitaxel] | 25.2% and 36.9% | 34.3 | 7.89 | 4.88 | 9.1 | 3.82 | 10.3 | 15.4 |
| CC(C)[C@]12O[C@H]1[C@@H]1O[C@@]13[C@@]1(C)CCC4=C(COC4=O)[C@@H]1C[C@@H]1O[C@@]13C2=O [Triptonide] | 5.3% and 13.3% | 8.48 | 12.8 | 5.79 | 2.66 | 0.71 | 5.01 | 15.2 |
| Cc1c(Cl)c(OCC(=O)N2CCN(C)CC2)nc2sc(C(=O)NC3CC3)c(N)c12 | 80.2% and 60.3% | 66 | 40.5 | 30.8 | 81.9 | 51 | 27.8 | 33.5 |
| Cc1cccc(C(C)c2c[nH]cn2)c1C (centres undefined) [Medetomidine HCl] | 97.2% and 99.8% | 95.1 | 95.1 | 107 | 101 | 102 | 97 | 113 |
| Cc1cccc(C)c1NC1=NCCCS1 [Xylazine HCl] | 101% and 85.1% | 82.8 | 85.1 | 96.8 | 90.4 | 91.5 | 89.1 | 93.1 |
| C=C[C@H]1CN2CC[C@@]3(C(=O)Nc4ccccc43)[C@@H]2C[C@@H]1/C(=C\OC)C(=O)OC [Isocorynoxeine] | 81.8% and 92.6% | 82.3 | 77.4 | 72.7 | 84.4 | 79.5 | 88.2 | 83.3 |
| CC1=C[C@]23C(=O)[C@@H](C=C(CO)[C@@H](O)[C@]2(O)[C@H]1O)[C@H]1[C@@H](C[C@H]3C)C1(C)C [Ingenol] | 113% and 98.6% | 111 | 109 | 107 | 111 | 108 | 68.2 | 79 |
| Cc1c(N)nc(C(CC(N)=O)NCC(N)C(N)=O)nc1C(=O)NC(C(=O)NC(C)C(O)C(C)C(=O)NC(C(=O)NCCc1nc(-c2nc(C(=O)NCCC[S+](C)C)cs2)cs1)C(C)O)C(O[C@@H]1O[C@@H](CO)[C@@H](O)[C@H](O)[C@@H]1O[C@H]1O[C@H](CO)[C@@H](O)[C@H](OC(N)=O)[C@@H]1O)c1cnc[nH]1 (some centres undefined) [Bleomycin sulfate] | 95.9% and 107% | 69.7 | 7.26 | 8.15 | 53.4 | 21.6 | 27 | 36.8 |
| C[C@]12CC[C@H](O)C[C@@H]1CC[C@@H]1[C@@H]2CC[C@]2(C)C(=O)CC[C@@H]12 | 94.7% and 104% | 104 | 98.9 | 108 | 98.5 | 107 | 106 | 97.3 |
| CCN1C[C@]2(COC)CC[C@H](OC)[C@]34C1[C@H](C[C@H]23)[C@@]1(O)C[C@H](OC)[C@H]2C[C@@H]4[C@@H]1[C@H]2O [Talatisamine] | 110% and 104% | 108 | 104 | 108 | 105 | 106 | 101 | 107 |
| CC(NC(C)(C)C)C(=O)c1cccc(Cl)c1 (centres undefined) [Amfebutamone (Bupropion) HCl] | 86.7% and 90.3% | 95.6 | 87.9 | 94.1 | 95.1 | 95.6 | 93.1 | 90.5 |
| c1ccc2c(c1)[I+]c1ccccc1-2 [Diphenyleneiodonium chloride (DPI)] | 25.4% and 25.3% | 25 | 19.6 | 25.4 | 3.2 | 2.99 | 11.4 | 16.4 |
| C[C@H]1CCCC(=O)CCC/C=C/c2cc(O)cc(O)c2C(=O)O1 [Zearalenone] | 101% and 93.8% | 99.5 | 82.7 | 88.8 | 79.2 | 99 | 88.7 | 97.7 |
| COC(=O)C1=CCCN(C)C1 [Arecoline HBr] | 93.5% and 96.8% | 97.5 | 96 | 99 | 97.4 | 99.9 | 92 | 106 |
| C/C(O)=C(\C#N)C(=O)Nc1cc(Br)ccc1Br | 88.8% and 87.1% | 89.1 | 88.4 | 96.5 | 78.9 | 93.7 | 86.1 | 87.7 |
| NCC(=O)O.[C-]#[O+].[C-]#[O+].[C-]#[O+].[Cl][Ru] | 104% and 93.3% | 96.2 | 88.5 | 99.2 | 88.6 | 90.8 | 91.9 | 114 |

| SMILES | cell viability ([1]; SRSF2 genotype: SRSF2 P95H/wt) | cell viability ([1]; SRSF2 genotype: SRSF2 wt/wt) [%] | cell viability ([2]; SRSF2 genotype: SRSF2 P95H/wt) [%] | cell viability ([2]; SRSF2 genotype: SRSF2 wt/wt) [%] | cell viability ([3]; SRSF2 genotype: SRSF2 P95H/wt) [%] | cell viability ([3]; SRSF2 genotype: SRSF2 wt/wt) [%] | cell viability ([4]; SRSF2 genotype: P95H/wt) [%] | cell viability ([4]; SRSF2 genotype: wt/wt) [%] |
| --- | --- | --- | --- | --- | --- | --- | --- | --- |
| O=c1[nH]c2ccc(Cl)cc2c(N[C@@H]2CN3CCC2CC3)c1-c1nc2ccccc2[nH]1 | 2.58% and 2.45% | 0.48 | 0.55 | 0.36 | 0.07 | -0.01 | 0.04 | 0.75 |
| CCCN1C[C@H](CSC)C[C@@H]2c3cccc4[nH]cc(c34)C[C@H]21 [Pergolide mesylate] | 86.1% and 87.8% | 89.7 | 91.7 | 103 | 69.6 | 83.5 | 84 | 93.1 |
| O=C(C[S+]([O-])C(c1ccccc1)c1ccccc1)NO (centres undefined) [Adrafinil] | 95.6% and 94.3% | 103 | 92.9 | 96.4 | 95.3 | 102 | 91.8 | 110 |
| CC[C@H]1CN2CC[C@H]1C[C@H]2[C@H](O)c1ccnc2ccc(OC)cc12 [Hydroquinine] | 102% and 101% | 103 | 97.5 | 111 | 87.8 | 106 | 100 | 110 |
| O=C(CC1NCCCC1O)Cn1cnc2cc(Br)c(Cl)cc2c1=O (centres undefined) [Halofuginone] | 6.09% and 15.2% | 11 | 8.89 | 3.03 | 0.77 | 0.52 | 0.78 | 5.46 |
| CC(C)=CCC[C@](C)(O)[C@H]1CC[C@]2(C)[C@@H]1[C@H](O)C[C@@H]1[C@@]3(C)CC[C@H](O[C@@H]4O[C@H](CO)[C@@H](O)[C@H](O)[C@H]4O)C(C)(C)[C@@H]3CC[C@]12C [20S-Ginsenoside Rh2] | 98.1% and 92.1% | 105 | 104 | 106 | 103 | 106 | 97.4 | 96.2 |
| O=C/C=C/c1ccccc1 [Cinnamaldehyde] | 97.5% and 92.8% | 94.3 | 92 | 95.3 | 96.1 | 98.9 | 102 | 102 |
| COc1ccc2c(c1OC)CC1c3c(cc4c(c3-2)OCO4)CCN1C (centres undefined) [Crebanine] | 93.7% and 93.3% | 95.9 | 80.5 | 83 | 95.9 | 93.4 | 80.6 | 84.5 |
| CN(C)[C@@H]1C(=O)C(C(N)=O)=C(O)[C@@]2(O)C(=O)C3=C(O)c4c(O)cccc4[C@@](C)(O)[C@H]3[C@H](O)[C@@H]12 [Oxytetracycline dihydrate] | 98.3% and 102% | 101 | 104 | 100 | 97.6 | 103 | 103 | 92.6 |
| COP(=O)(OC)SCn1c(=O)oc2cc(Cl)cnc21 [Azamethiphos] | 55.4% and 71.8% | 78.9 | 48.4 | 58.3 | 93.3 | 107 | 110 | 106 |
| c1c2c(cc3c1OCO3)-c1cc3ccc4c(c3c[n+]1CC2)OCO4 [Coptisine chloride] | 83.7% and 89.7% | 84.2 | 95.4 | 99.8 | 96.2 | 94.3 | 84.5 | 91.7 |
| CC(C)(C)c1cc(C=C(C#N)C#N)cc(Br)c1O | 84.3% and 86.2% | 78 | 94.2 | 99.3 | 93.5 | 100 | 80.5 | 89.6 |
| Nc1nc(N)nc(N)n1 [Melamine] | 93% and 95.7% | 90 | 94.3 | 99 | 90.1 | 94.4 | 95.2 | 97.8 |
| O=C([O-])C(Cl)Cl.[Na+] [Sodium dichloroacetate (DCA)] | 96.5% and 94.6% | 97.6 | 96.1 | 104 | 95.3 | 99 | 96.7 | 101 |
| O=C(O)CCCCCCCCCO [10-Hydroxydecanoic acid] | 99.2% and 97.8% | 100 | 97.8 | 101 | 97.9 | 99.3 | 99.4 | 92.7 |
| COc1cc2c3c(c1OC)-c1ccccc1C[C@H]3N(C)CC2 [Nuciferine] | 102% and 108% | 102 | 102 | 108 | 102 | 104 | 96.3 | 106 |
| CCNc1nc(Cl)nc(NC(C)C)n1 [Atrazine] | 97.5% and 94.1% | 98.2 | 90.6 | 102 | 93.9 | 97 | 99.1 | 104 |
| CCC1(c2cccc(O)c2)CCCCN(C)C1 (centres undefined) [Meptazinol HCl] | 96.2% and 101% | 100 | 91 | 93.7 | 103 | 98.1 | 96.4 | 92.4 |
| CC1CCC2N(C1)CC1C3CC4C(CC(=O)C5CC(O)CCC54C)C3CCC1C2(C)O (centres undefined) [Peiminine] | 92.5% and 90.8% | 86.1 | 107 | 109 | 87 | 75.6 | 46.2 | 58.8 |
